Test in all cases: glycan array binding signal (z-score within array); higher = stronger binding
What all share (conditions): glycan notation: IUPAC condensed, linker removed

Assay [1] deals with Fuc(a1-2)Gal(b1-3)GlcNAc(b1-3)Gal(b1-4)Glc. In outline:
(§1)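 Glycan array data came from 3228 arrays in the Consortium for Functional Glycomics database, and only arrays with an available protein sequence were kept. Glycan names were put into IUPAC-condensed notation, and columns mapping to the same glycan were averaged. The binding signal is a within-array Z-score, averaged across arrays of one protein sequence run at different concentrations or buffers and across linkers. A negative Z-score can be read as non-binding.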

Assay [2] deals with Fuc(a1-2)Gal(b1-4)GlcNAc(b1-2)Man(a1-6)[Gal(b1-4)GlcNAc(b1-2)Man(a1-3)]Man(b1-4)GlcNAc(b1-4)GlcNAc. In outline: as §1
The target in assay [3] is Fuc(a1-2)Gal(b1-4)GlcNAc(b1-3)Gal(b1-4)GlcNAc(b1-3)Gal(b1-4)GlcNAc. An outline of the steps: as §1
In assay [4] the target is Fuc(a1-2)Gal(b1-4)GlcNAc6S. In outline: as §1
In assay [5] the target is Fuc(a1-2)Gal6S(b1-4)GlcNAc. An outline of the steps:
as §1

Assay [6] addresses Fuc(a1-3)[Gal(b1-4)]GlcNAc. In outline:
as §1

In the next assay the target is Gal(a1-3)Gal(b1-4)Glc. In outline:
as §1

In a further assay the target is Gal(b1-3)GalNAc. In outline:
as §1

Assay [7] has as its target Gal(b1-3)GlcNAc(b1-3)Gal(b1-4)Glc. An outline of the steps: as §1
Assay [8] addresses Gal(b1-4)GlcNAc(b1-3)Gal(b1-4)Glc. In outline: as §1
The target in another assay is GlcA(b1-3)Gal. An outline of the steps: as §1
Assay [9] concerns the target GlcNAc(b1-3)[GlcNAc(b1-6)]Gal(b1-4)GlcNAc. An outline of the steps: as §1
The target of assay [10] is GlcNAc(b1-4)GlcNAc(b1-4)GlcNAc(b1-4)GlcNAc(b1-4)GlcNAc(b1-4)GlcNAc. An outline of the steps:
as §1

Assay [11] has as its target Man(a1-2)Man(a1-2)Man(a1-3)Man. In outline:
as §1

For another assay, the target named is Man(a1-3)[Man(a1-6)]Man. In outline: as §1
The next assay addresses Man(b1-4)GlcNAc. An outline of the steps:
as §1

In assay [12] the target is Neu5Ac(a2-3)Gal(b1-4)[Fuc(a1-3)]GlcNAc(b1-6)[Gal(b1-3)]GalNAc. An outline of the steps:
as §1

Assay [13] deals with Neu5Ac(a2-6)Gal(b1-4)GlcNAc(b1-2)Man(a1-6)[GlcNAc(b1-2)Man(a1-3)]Man(b1-4)GlcNAc(b1-4)GlcNAc. An outline of the steps:
as §1

Assay [14] concerns the target Neu5Ac(a2-3)Gal(b1-3)GlcNAc(b1-3)GalNAc. An outline of the steps:
as §1

Assay [15] concerns the target Neu5Ac(a2-3)Gal(b1-4)GlcNAc(b1-3)Gal(b1-4)GlcNAc(b1-3)Gal(b1-4)GlcNAc. An outline of the steps:
as §1

In assay [16] the target is Neu5Ac(a2-3)Gal(b1-4)[Fuc(a1-3)]GlcNAc. An outline of the steps:
as §1

The target in assay [17] is Neu5Ac(a2-3)Gal6S(b1-4)GlcNAc. An outline of the steps:
as §1

Assay [18] deals with Neu5Ac(a2-6)Gal(b1-4)GlcNAc(b1-2)Man(a1-6)[Gal(b1-4)GlcNAc(b1-2)Man(a1-3)]Man(b1-4)GlcNAc(b1-4)GlcNAc. An outline of the steps:
as §1

Assay [19] concerns the target Neu5Ac(a2-6)Gal(b1-4)GlcNAc(b1-3)Gal(b1-4)[Fuc(a1-3)]GlcNAc(b1-3)Gal(b1-4)[Fuc(a1-3)]GlcNAc. An outline of the steps: as §1
The target of another assay is Neu5Gc(a2-6)GalNAc. An outline of the steps:
as §1

For assay [20], the target named is Fuc(a1-2)Gal(b1-3)[Fuc(a1-4)]GlcNAc(b1-2)Man(a1-3)[Fuc(a1-2)Gal(b1-3)[Fuc(a1-4)]GlcNAc(b1-2)Man(a1-6)]Man(b1-4)GlcNAc(b1-4)GlcNAc. An outline of the steps: as §1
The target in the next assay is Fuc(a1-2)Gal(b1-4)Glc6S. In outline: as §1
In assay [21] the target is Fuc(a1-2)Gal(b1-4)[Fuc(a1-3)]GlcNAc. In outline:
as §1

For assay [22], the target named is Fuc(a1-2)Gal(b1-4)[Fuc(a1-3)]GlcNAc(b1-2)Man(a1-3)[Fuc(a1-2)Gal(b1-4)[Fuc(a1-3)]GlcNAc(b1-2)Man(a1-6)]Man(b1-4)GlcNAc(b1-4)GlcNAc. In outline: as §1
The target in assay [23] is Fuc(a1-2)Gal(b1-4)[Fuc(a1-3)]GlcNAc(b1-3)Gal(b1-4)[Fuc(a1-3)]GlcNAc(b1-3)Gal(b1-4)[Fuc(a1-3)]GlcNAc. In outline:
as §1

The target of assay [24] is Fuc(a1-2)[Gal(a1-3)]Gal(b1-4)Glc. An outline of the steps:
as §1

For assay [25], the target named is Fuc(a1-3)[Gal(b1-4)]GlcNAc(b1-4)Gal(b1-4)[Fuc(a1-3)]GlcNAc(b1-4)Gal(b1-4)[Fuc(a1-3)]GlcNAc. In outline: as §1
Assay [26] concerns the target Fuc(a1-3)[Neu5Ac(a2-3)]Gal(b1-4)GlcNAc(b1-3)GalNAc. An outline of the steps: as §1
A further assay concerns the target Fuc(a1-4)GlcNAc. In outline: as §1
Assay [27] addresses Gal(a1-3)Gal(b1-4)[Fuc(a1-3)]GlcNAc(b1-2)Man(a1-3)[Gal(a1-3)Gal(b1-4)[Fuc(a1-3)]GlcNAc(b1-2)Man(a1-6)]Man(b1-4)GlcNAc(b1-4)GlcNAc. An outline of the steps:
as §1

The target in another assay is Gal(a1-3)GalNAc. In outline: as §1
For a further assay, the target named is Gal(b1-3)GlcNAc. In outline: as §1
The target in assay [28] is Gal(b1-4)GlcNAc(b1-2)Man(a1-3)[Man(a1-6)]Man(b1-4)GlcNAc(b1-4)GlcNAc. An outline of the steps:
as §1

Assay [29] has as its target Gal(b1-4)GlcNAc(b1-2)[Gal(b1-4)GlcNAc(b1-4)]Man(a1-3)[Gal(b1-4)GlcNAc(b1-2)Man(a1-6)]Man(b1-4)GlcNAc(b1-4)GlcNAc. An outline of the steps:
as §1

The next assay concerns the target Gal4S6S(b1-4)GlcNAc. In outline: as §1
The target of assay [30] is GlcNAc(a1-4)Gal(b1-4)GlcNAc. In outline:
as §1

Assay [31] concerns the target GlcNAc(b1-2)Man(a1-3)[GlcNAc(b1-2)Man(a1-6)]Man(b1-4)GlcNAc(b1-4)[Fuc(a1-6)]GlcNAc. An outline of the steps: as §1
A further assay addresses GlcNAc(b1-3)Gal. In outline: as §1
Assay [32] has as its target Man(a1-2)Man(a1-2)Man(a1-6)[Man(a1-3)]Man. An outline of the steps:
as §1

Assay [33] deals with Man(a1-2)Man(a1-3)[Man(a1-2)Man(a1-6)]Man. In outline:
as §1

For assay [34], the target named is Man(a1-2)Man(a1-3)[Man(a1-2)Man(a1-6)]Man(a1-6)[Man(a1-2)Man(a1-2)Man(a1-3)]Man. In outline:
as §1

In assay [35] the target is Man(a1-2)Man(a1-3)[Man(a1-6)]Man(a1-6)[Man(a1-2)Man(a1-3)]Man(b1-4)GlcNAc(b1-4)GlcNAc. In outline: as §1
In assay [36] the target is Man(a1-2)Man(a1-6)[Man(a1-3)]Man(a1-6)[Man(a1-2)Man(a1-2)Man(a1-3)]Man. In outline:
as §1

The target in assay [37] is Man(a1-2)Man(a1-6)[Man(a1-3)]Man(a1-6)[Man(a1-2)Man(a1-2)Man(a1-3)]Man(b1-4)GlcNAc(b1-4)GlcNAc. In outline:
as §1

The target in assay [38] is Neu5Ac(a2-6)Gal(b1-4)GlcNAc(b1-3)Gal(b1-4)GlcNAc. An outline of the steps:
as §1

Assay [39] concerns the target Neu5Ac(a2-6)Gal(b1-4)GlcNAc6S. In outline:
as §1

Assay [40] concerns the target Neu5Ac(a2-8)Neu5Ac(a2-3)[GalNAc(b1-4)]Gal(b1-4)Glc. An outline of the steps:
as §1

Assay [41] has as its target Neu5Ac(a2-8)Neu5Ac(a2-8)Neu5Ac. An outline of the steps: as §1
Assay [42] deals with Neu5Gc(a2-3)Gal(b1-3)[Fuc(a1-4)]GlcNAc. An outline of the steps:
as §1

The entries come from a sample that favours the strongest signals as a whole.

B1: TbCVNHOa (Tuber borchii), Q5MK11 (protein)
chain: MSYADSSRNAVLTNGGRTLRAECRNADGNWVTSELDLDTCIGNPNGFLGWGMQNFSHSSEDIKLEEGGRKLTCRPKTVDGGFRERQGIDLNRIQNVNGRLVFQ
With B1, the “glycan array binding signal (z-score)” value in [1] is 1.94; in assay [2] it was -0.642; in [3], -0.116; in assay [4], 0.067; in assay [5], 0.327; in assay [6], -0.024. The “glycan array binding signal (z-score)” value in the assay with Gal(a1-3)Gal(b1-4)Glc is 1.45; in the assay with Gal(b1-3)GalNAc, -0.24; in assay [7], 2.76; in assay [8] it was 1.38; in the assay with GlcA(b1-3)Gal it was -0.018; in assay [9], 0.219. The “glycan array binding signal (z-score)” value is -0.762 in [10]; 5.14 in assay [11]; -0.273 with Man(a1-3)[Man(a1-6)]Man; -0.533 in the assay with Man(b1-4)GlcNAc; 0.487 in assay [12]; -0.034 in [13].

B2: Gal 3 (Homo sapiens), P17931 (protein)
chain: MADNFSLHDALSGSGNPNPQGWPGAWGNQPAGAGGYPGASYPGAYPGQAPPGAYPGQAPPGAYHGAPGAYPGAPAPGVYPGPPSGPGAYPSSGQPSAPGAYPATGPYGAPAGPLIVPYNLPLPGGVVPRMLITILGTVKPNANILDFQRGNDVAFHFNPRFNENNRRVIVCNTKLDNNWGREERQSVFPFESGKPFKIQVLVEPDHFKVAVNDAHLLQYNHRVKKLNEISKLGISGDIDLTSASYTMI
Take B2: the “glycan array binding signal (z-score)” value was -0.375 in assay [14]; 3.82 in assay [15]; -0.39 in [16]; -0.387 in [17]; -0.391 in assay [18]; -0.386 in assay [19]. Moreover, the “glycan array binding signal (z-score)” value in the assay with Neu5Gc(a2-6)GalNAc was -0.392.

B3: DGL (Dioclea grandiflora), P08902 (protein)
chain: ADTIVAVELDSYPNTDIGDPNYPHIGIDIKSIRSKSTARWNMQTGKVGTVHISYNSVAKRLSAVVSYSGSSSTTVSYDVDLNNVLPEWVRVGLSATTGLYKETNTILSWSFTSKLKTNSIADENSLHFSFHKFSQNPKDLILQGDAFTDSDGNLELTKVSSSGDPQGNSVGRALFYAPVHIWESSAVVASFDATFTFLIKSPDREPADGITFFIANTDTSIPSGSGGRLLGLFPDAN
Consider B3, for which the “glycan array binding signal (z-score)” value in assay [1] is -0.177; in [20] it was -0.169; with Fuc(a1-2)Gal(b1-4)Glc6S, -0.172; in assay [21] it was -0.176; in assay [22] it was -0.144; in [23] it was -0.168. For the same molecule, the “glycan array binding signal (z-score)” value in assay [24] is -0.177; in assay [25], -0.182; in [26], -0.072; with Fuc(a1-4)GlcNAc it was -0.175; in [27] it was -0.175; in the assay with Gal(a1-3)GalNAc it was -0.173. In addition, the “glycan array binding signal (z-score)” value was -0.172 in the assay with Gal(b1-3)GlcNAc; -0.151 in assay [28]; -0.161 in assay [29]; -0.183 with Gal4S6S(b1-4)GlcNAc; -0.176 in assay [30]; 0.316 in assay [31]. The “glycan array binding signal (z-score)” value is -0.178 with GlcNAc(b1-3)Gal; -0.183 in [9]; 5.91 in assay [32]; 9.67 in [33]; 3.48 in assay [34]; 6.68 in [35]. The “glycan array binding signal (z-score)” value is 7.91 in [36]; 6.41 in assay [37]; 3.63 in the assay with Man(a1-3)[Man(a1-6)]Man; -0.186 with Man(b1-4)GlcNAc; -0.183 in assay [15]; -0.178 in assay [38]. Moreover, the “glycan array binding signal (z-score)” value is -0.179 in assay [39], -0.178 in assay [40], -0.175 in [41] and -0.179 in assay [42].

Source of the values: the supplement of paper PMC8728848.
